# Shiga toxin inh = A qHTS for Small Molecule Inhibitors of Shiga Toxin; Vero cells, Shiga toxin protein synthesis inhibition reporter; inhibition, % at 38.7 µM; 9.2% of 290,000 active; in the data active means inhibition mostly above about 28%, no sharp cut-off; inactive means mostly below about 43%; further: 0% is about no effect
# MARV entry inh = qHTS for inhibitors of binding or entry into cells for Marburg Virus | Marburg virus pseudotyped entry inhibition, cell reporter | Potency, µM (highest dose often 37.8 µM), without a hit: at the top dose activity change, negative = inhibition, most hits filed as inhibitors | 1.8% of 300,000 active | AID 540276, 2011; calls by dose curve; tested in HEK293 cells; further: potency means the concentration at half of the fitted maximal effect; on the % scale 0 is the no-effect control and ±100 the full control effect
# FMDV antiviral = High Throughput Screening for Foot and Mouth Disease Virus Antivirals | FMDV antiviral cell-based qHTS | Potency, µM (doses to about 57.9 µM), for the others: at the top dose activity change, negative = inhibition, usual class: inhibitors | 1.2% of 410,000 active | AID 1159524, 2015; calls by dose curve; tested in HEK293T cells; further: read-out not given here; potency means the concentration at half of the fitted maximal effect; on the % scale 0 is the no-effect control and ±100 the full control effect; nearly all actives have a fitted effect of over 45% in size
# HCV inhibitor = qHTS Assay for Inhibitors of Hepatitis C Virus (HCV). Huh7.5.1 HCVcc-Cre infection, luciferase reporter, 44 h. Potency, µM (series often up to 41.8 µM), inactives show top-dose activity change, negative = inhibition, actives largely listed as inhibitors. 3.4% of 340,000 active; further: potency means the concentration at half of the fitted maximal effect; on the % scale 0 is the no-effect control and ±100 the full control effect
#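 1,000 cells/well; 4 h culture; + compound; + HCVcc-Cre (~0.5 moi); 44 h; luciferase substrate, RT 15 min; read 15 sec.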
# Lassa entry inh = qHTS for Inhibitors of binding or entry into cells for Lassa Virus | Lassa virus pseudotype entry inhibition, cell reporter | Potency, µM (highest dose often 37.9 µM), for the others: top-dose activity change, negative = inhibition, usual class: inhibitors | 1.2% of 300,000 active | AID 540256, 2011; calls by dose curve; tested in HEK293 cells; further: potency means the concentration at half of the fitted maximal effect; on the % scale 0 is the no-effect control and ±100 the full control effect; nearly all actives have a fitted effect of over 50% in size
# CHX counter = Cycloheximide Counterscreen for Small Molecule Inhibitors of Shiga Toxin. cell reporter, cycloheximide protein synthesis inhibition counterscreen. max response, %. 12% of 300,000 active. AID 2314, 2010; in the data active means max response mostly above about 13%, no sharp cut-off; inactive means mostly below about 14%; further: read at 38.3 µM for the half of the compounds with a filed dose; 0% is about no effect
# WI-38 cytotox = High Content Assay for Compounds that inhibit the Assembly of the Perinucleolar Compartment: WI-38 Cytotoxicity; shares compounds with MARV entry inh; WI-38 normal lung fibroblasts, ATPLite luminescence ATP viability, 24 h; Potency, µM (titrated, usually from 46.1 µM), without a hit: at the highest dose activity change, negative = cytotoxicity, hits mostly inhibitors; 120 tested, under 10 active; AID 2729, 2010
# PNC inh conf = High Content Assay for Compounds that inhibit the Assembly of the Perinucleolar Compartment: Confirmation of PNC Inhibition | 50% of 120 active | Potency, µM (highest dose often 46.1 µM), for the others: at the top dose activity, negative = PNC inhibition, hits mostly inhibitors | PC3M PTB-GFP, PNC prevalence imaging, 16 h | shares compounds with MARV entry inh | AID 2730, 2010
# PC3M casp3-7 = High Content Assay for Compounds that inhibit the Assembly of the Perinucleolar Compartment: PC3M Caspase 3/7 Activation; shares compounds with MARV entry inh; PC3M-GFP caspase 3/7 activation, luminescence, 24 h; activity change, positive = activation, % at 46.1 µM; 120 tested, under 10 active
# HCV inh confirm = qHTS Assay for Inhibitors of Hepatitis C Virus (HCV): Confirmation Assay for Cherry-picked Compounds; shares compounds with HCV inhibitor; HCVcc-Cre infectious virus cell assay, luciferase, inhibition; Potency, µM (top dose mostly 41.8 µM), inactives show at the top dose activity, negative = inhibition, usual class: inhibitors; 78% of 640 active; AID 720575, 2013; further: potency means the concentration at half of the fitted maximal effect; nearly all actives have a fitted effect of over 80% in size
# HCV host tox = qHTS Assay for Inhibitors of Hepatitis C Virus (HCV): Cytotoxicity Counterscreen for Cherry-picked Compounds; shares compounds with HCV inhibitor; HCV host cell line cytotoxicity counterscreen; Potency, µM (highest dose often 41.8 µM), for inactives: top-dose activity change, negative = cytotoxicity, most hits filed as inhibitors; 22% of 640 active; AID 720576, 2013;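 further: potency means the concentration at half of the fitted maximal effect; 44 h compound exposure; on the % scale 0 is the no-effect control and ±100 the full control effect; nearly all actives have a fitted effect of over 55% in size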
# * = called active by the depositor; u = inconclusive; x = not tested or not shown; + = active, no number; [ ] = dose if it differs, or a comment. This is a sample that favours compounds with a hit; in the whole collection about 13% have one here. Unless noted, the call rests on the fitted dose curve; in most records, active means well fitted curve in the direction sought with a large enough effect; inconclusive means small, poorly fitted or top-dose-only effect, or another doubt; inactive means no such curve, though single readings can be large; an effect the other way counts as inactive or inconclusive.
SMILES,Shiga toxin inh,MARV entry inh,FMDV antiviral,HCV inhibitor,Lassa entry inh,CHX counter,WI-38 cytotox,PNC inh conf,PC3M casp3-7,others
CCOC(=O)c1cc2c(=O)n3ccccc3nc2n(Cc2ccco2)c1=NC(=O)c1ccc(OC)cc1OC,-13.2,u,21.3%,u,0.0%,-1.9,x,x,x,HCV inh confirm=u;HCV host tox=29.9%
N=c1c2c(-c3ccccc3)c(-c3ccccc3)n(Cc3ccco3)c2ncn1CCCn1ccnc1,-2.9,3.55µM*,u,u,11.2µM*,-6.3,-18.8%,25.1µM*,-6.0,
CS(=O)c1nc(-c2ccc(Br)cc2)cc(-c2ccccc2)c1C#N (configuration not stated),-1.3,u,x,5.01µM*,u,-1.3,x,x,x,HCV inh confirm=u;HCV host tox=u
O=C1C2CCCN2C(c2ccc(F)cc2)N1c1ccc(Cl)cc1 (configuration not stated),16.6,x,1.4%,-9.9%,x,4.3,-20.5%,15.8µM*,-3.3,
Cc1ccc(-n2nnnc2SCCNS(=O)(=O)c2ccccc2)cc1C,-6.7,u,x,u,-12.9%,-2.2,x,x,x,HCV inh confirm=14.1µM*;HCV host tox=-16.5%
COc1ccc(-c2nnc(SCC(=O)N3CCCCC3)o2)cc1,25.9,u,45.9%,-17.5%,28.4%[46.1 µM],11.5,x,x,x,
Cc1oc(-c2ccccc2Cl)nc1CSCC(=O)N1CCCC1,25.1,u,24.4%,u,0.651µM*,8.3,9.1%,3.98µM*,-5.7,
O=C1CCc2cc(S(=O)(=O)N3CCN(C(=O)c4ccco4)CC3)ccc2N1,26.7,12.0%,0.3%,0.5%,1.8%,-9.2,x,x,x,
CN1C[C@@H](O)[C@@H](O)[C@@H](O)[C@@H]1CO,x,21.8%,x,x,x,x,x,x,x,
Cn1cc(C(=O)NCc2ccccc2)c2ccccc21,3.3,u,-0.4%,-10.7%,-28.7%[46.1 µM],-1.1,x,x,x,
COCCCNCCOCCOc1ccccc1-c1ccccc1,-3.3,u,12.3%,7.94µM*,u,-2.6,x,x,x,HCV inh confirm=u;HCV host tox=u
O=C(Nc1ncc(Cc2ccc(C(F)(F)F)cc2)s1)c1ccc(-c2cccc([N+](=O)[O-])c2)o1,-11.1,u,u,2.51µM*,-26.2%,-2.0,x,x,x,HCV inh confirm=12.5µM*;HCV host tox=u
O=S(=O)(Nc1cc(Sc2cccc3cccnc23)c(O)c2ccccc12)c1ccc(F)cc1,+,6.51µM*,12.6µM*,11.2µM*,11.2µM*,24.5*,u,u,u,
O=C(CCl)Nc1ccc(-c2ccccc2)cc1,-20.6,u,22.4µM*,3.16µM*,10.3µM*,-7.2,x,x,x,HCV inh confirm=6.28µM*;HCV host tox=8.87µM*
Cc1ccc(S(=O)(=O)Nc2cc(NC(=O)CN3CCOCC3)ccc2Cl)cc1,31.7,u,0.0%,0.7%,u,12.0,x,x,x,
O=C(Nc1cccnc1)c1cccs1,4.7,u,-0.2%,u,u,8.0,7.3%,8.91µM*,-13.0,
Cc1ccc2nc(NC(=O)CSCc3ccccc3)sc2c1,-1.5,4.8%[46.1 µM],16.0%,20.5%,22.8%,8.1,x,x,x,
COc1ccc(NC(=O)Cn2ncc3c2-c2ccccc2OC3)cc1Cl,x,-21.1%[46.1 µM],-26.5%,x,x,x,x,x,x,
C[C@H](O)[C@@H]1C(=O)N2CCc3ccc(N4CCN(C)CC4)cc3[C@@H]2C[C@@H]1N(C)C(=O)Nc1cc(Cl)cc(Cl)c1,x,x,-3.8%,u,x,x,x,x,x,
Cc1ccc(N2C(=NC(=O)c3ccccc3)SC3CS(=O)(=O)CC32)cc1 (configuration not stated),-22.3,26.2%[46.1 µM],-20.9%,10.8%,u,-1.8,x,x,x,
O=C1C(=O)c2ccc(-c3ccccc3)cc2-c2ccccc21,10.7,5.8µM*,14.1µM*,4.47µM*,u,-1.3,u,22.4µM*,u,
O=C(NC(CSCc1ccccc1)C(=O)N/N=C/c1ccc(O)cc1O)c1ccc([N+](=O)[O-])cc1 (configuration not stated),45.7,4.61µM*,-20.5%,10µM*,9.2µM*,13.6,-3.5%,u,-2.9,
COc1ccccc1NC(=O)c1ccc(SCC(=O)NCc2ccccc2Cl)c([N+](=O)[O-])c1,-6.7,-18.4%,-13.9%,u,6.5%,8.4,x,x,x,HCV inh confirm=u;HCV host tox=42.9%
Cc1ccc(OCCn2cc(C(=S)N3CCCC3)c3ccccc32)cc1C,-13.6,3.16µM*,-17.5%,u,2.82µM*,7.1,2.0%,7.94µM*,-2.6,
Cn1nc(C(C)(C)C)cc1N1C(=O)CCC1(C)C(=O)Nc1ccc2ccccc2c1 (configuration not stated),x,x,-7.5%,x,x,x,x,x,x,
SMILES,Shiga toxin inh,MARV entry inh,FMDV antiviral,HCV inhibitor,Lassa entry inh,CHX counter,WI-38 cytotox,PNC inh conf,PC3M casp3-7,others
CCn1c(CNC(=O)c2ccco2)nnc1SCCOc1ccccc1,5.5,2.7%[46.1 µM],5.0%,-20.2%,-24.4%[46.1 µM],-1.3,x,x,x,
Cc1ccc(C(=O)N2CCN(Cc3ccc4c(c3)OCO4)CC2)cc1C,-6.2,x,-29.8%,u,x,-4.4,x,x,x,
O=C(NC(=S)Nc1ccccc1N1CCOCC1)c1ccccc1F,-9.5,-21.7%,-21.6%,3.5%,-7.5%,-1.7,x,x,x,
CCC(C)c1ccc(NC(=S)NCCn2cc(Cl)cn2)cc1 (configuration not stated),13.8,u,16.1%,-11.6%,u,8.1,x,x,x,
CCN1CCN(c2cc(C)c3cc(NC(=S)N(C)Cc4ccccc4)ccc3n2)CC1,-6.1,u,35.7%,u,u,10.4,x,x,x,
CC(C)CC(=O)Nc1ccc(C(=O)OCc2cc(=O)n3nc(C4CCCCC4)sc3n2)cc1,x,x,-19.4%,x,6.1%[46.1 µM],x,x,x,x,
CCc1ccc(S(=O)(=O)/N=C2/C=C(Sc3ncn[nH]3)C(=O)c3ccccc32)cc1,48.6*,u,31.6µM*,2.82µM*,12.6µM*,18.5*,u,28.2µM*,0.3,
